Test results: paper PMC12820563, “FoxP3 forms a head-to-head dimer in vivo and stabilizes its multimerization on adjacent microsatellites”
In all, about 16,000 sequences were measured (“rpm ratio (pull-down/input)”: median about 0.94, highest 2% from about 1.7 on). The list comes from a sample in which the highest values are over-represented; it also holds similar and randomly drawn sequences.

target: T1, MBP-FoxP1dN (Mus musculus, UniProt P58462 326-579); assay: PD-seq (MBP pull-down with sequencing); 20 mM Tris-HCl pH 7.5, 100 mM NaCl, 1.5 mM MgCl2, 0.4 uM protein, 0.1 uM dsDNA library, 30 min, room temperature, amylose pull-down; high values mean tight binding; conditions: protein: recombinant; tags: His6-MBP; chain copies: 2; dsDNA, one strand shown
T1 sequence: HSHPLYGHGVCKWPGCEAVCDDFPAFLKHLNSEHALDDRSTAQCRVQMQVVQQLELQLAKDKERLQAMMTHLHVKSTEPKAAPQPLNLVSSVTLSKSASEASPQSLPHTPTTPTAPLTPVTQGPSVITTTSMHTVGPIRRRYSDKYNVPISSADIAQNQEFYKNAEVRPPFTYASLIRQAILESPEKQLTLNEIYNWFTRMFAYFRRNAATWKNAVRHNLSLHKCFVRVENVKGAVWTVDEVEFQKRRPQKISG
Method in brief: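 His6-MBP-tagged mouse FoxP3 or FoxP1 fragment lacking the N-terminus, expressed in E. coli, was mixed at 0.4 µM with 0.1 µM Klenow-filled double-stranded degenerate DNA library. Incubation was 30 min at room temperature in Tris pH 7.5 buffer with NaCl and MgCl2. Complexes were caught on amylose resin and washed three times; DNA was released with proteinase K, PCR-barcoded and Illumina-sequenced. Binding is reads-per-million enrichment, pull-down over input, with replicates pooled.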

Row | Sequence | binding signal
1 | GATGATTGTTCTCCCAGCTGATGAATTGACAATATCGAGTAAACAAATTTTCCTAATCTTTCTGTTCAAGCGCCATCTAC | 1.86 RPM ratio (pull-down/input)
2 | GATGATTGTTCTCCCAGCTGATGAATTGAGATTTTCGAGTAAACAAATTTTCCTAATCTTTCTGTTCAAGCGCCATCTAC | 0.923 RPM ratio (pull-down/input)
3 | GATGATTGTTCTCCCAGCTGATGAATTTTCTTATTCGAGTAAACAAATTTTCCTAATCTTTCTGTTCAAGCGCCATCTAC | 0.953 RPM ratio (pull-down/input)
4 | GATGATTGTTCTCCCAGCTGATGAATTTCATGTTTCGAGTAAACAAATTTTCCTAATCTTTCTGTTCAAGCGCCATCTAC | 0.998 RPM ratio (pull-down/input)
5 | GATGATTGTTCTCCCAGCTGATGAATTAGTATTGTCGAGTAAACAAATTTTCCTAATCTTTCTGTTCAAGCGCCATCTAC | 2.55 RPM ratio (pull-down/input)
6 | GATGATTGTTCTCCCAGCTGATGAATTGGCCAACTCGAGTAAACAAATTTTCCTAATCTTTCTGTTCAAGCGCCATCTAC | 0.833 RPM ratio (pull-down/input)
7 | GATGATTGTTCTCCCAGCTGATGAATTGAGTGTATCGAGTAAACAAATTTTCCTAATCTTTCTGTTCAAGCGCCATCTAC | 1.16 RPM ratio (pull-down/input)
8 | GATGATTGTTCTCCCAGCTGATGAATTGTTACCTTCGAGTAAACAAATTTTCCTAATCTTTCTGTTCAAGCGCCATCTAC | 1.25 RPM ratio (pull-down/input)
9 | GATGATTGTTCTCCCAGCTGATGAATTGACCGCGTCGAGTAAACAAATTTTCCTAATCTTTCTGTTCAAGCGCCATCTAC | 0.965 RPM ratio (pull-down/input)
10 | GATGATTGTTCTCCCAGCTGATGAATTTTTAATATCGAGTAAACAAATTTTCCTAATCTTTCTGTTCAAGCGCCATCTAC | 1.24 RPM ratio (pull-down/input)
11 | GATGATTGTTCTCCCAGCTGATGAATTGTTCGAGTCGAGTAAACAAATTTTCCTAATCTTTCTGTTCAAGCGCCATCTAC | 1.05 RPM ratio (pull-down/input)
12 | GATGATTGTTCTCCCAGCTGATGAATTTGTATTGTCGAGTAAACAAATTTTCCTAATCTTTCTGTTCAAGCGCCATCTAC | 2.88 RPM ratio (pull-down/input)
13 | GATGATTGTTCTCCCAGCTGATGAATTCCGTACCTCGAGTAAACAAATTTTCCTAATCTTTCTGTTCAAGCGCCATCTAC | 0.829 RPM ratio (pull-down/input)
14 | GATGATTGTTCTCCCAGCTGATGAATTCGATCTATCGAGTAAACAAATTTTCCTAATCTTTCTGTTCAAGCGCCATCTAC | 0.885 RPM ratio (pull-down/input)
15 | GATGATTGTTCTCCCAGCTGATGAATTATTTTTGTCGAGTAAACAAATTTTCCTAATCTTTCTGTTCAAGCGCCATCTAC | 1.37 RPM ratio (pull-down/input)
16 | GATGATTGTTCTCCCAGCTGATGAATTGCATTGTTCGAGTAAACAAATTTTCCTAATCTTTCTGTTCAAGCGCCATCTAC | 1.43 RPM ratio (pull-down/input)
17 | GATGATTGTTCTCCCAGCTGATGAATTATCGATATCGAGTAAACAAATTTTCCTAATCTTTCTGTTCAAGCGCCATCTAC | 1.08 RPM ratio (pull-down/input)

Row | Sequence | binding signal
18 | GATGATTGTTCTCCCAGCTGATGAATTCTCTTTGTCGAGTAAACAAATTTTCCTAATCTTTCTGTTCAAGCGCCATCTAC | 0.834 RPM ratio (pull-down/input)
19 | GATGATTGTTCTCCCAGCTGATGAATTATGTTGATCGAGTAAACAAATTTTCCTAATCTTTCTGTTCAAGCGCCATCTAC | 2.81 RPM ratio (pull-down/input)
20 | GATGATTGTTCTCCCAGCTGATGAATTCTAAATATCGAGTAAACAAATTTTCCTAATCTTTCTGTTCAAGCGCCATCTAC | 1.76 RPM ratio (pull-down/input)
21 | GATGATTGTTCTCCCAGCTGATGAATTGGCTTAGTCGAGTAAACAAATTTTCCTAATCTTTCTGTTCAAGCGCCATCTAC | 0.844 RPM ratio (pull-down/input)
22 | GATGATTGTTCTCCCAGCTGATGAATTAATGTTATCGAGTAAACAAATTTTCCTAATCTTTCTGTTCAAGCGCCATCTAC | 1.95 RPM ratio (pull-down/input)
23 | GATGATTGTTCTCCCAGCTGATGAATTTTGTGTGTCGAGTAAACAAATTTTCCTAATCTTTCTGTTCAAGCGCCATCTAC | 1.48 RPM ratio (pull-down/input)
24 | GATGATTGTTCTCCCAGCTGATGAATTTGAACTTTCGAGTAAACAAATTTTCCTAATCTTTCTGTTCAAGCGCCATCTAC | 0.845 RPM ratio (pull-down/input)
25 | GATGATTGTTCTCCCAGCTGATGAATTGTTTGTGTCGAGTAAACAAATTTTCCTAATCTTTCTGTTCAAGCGCCATCTAC | 2.77 RPM ratio (pull-down/input)
26 | GATGATTGTTCTCCCAGCTGATGAATTATGAATTTCGAGTAAACAAATTTTCCTAATCTTTCTGTTCAAGCGCCATCTAC | 1.03 RPM ratio (pull-down/input)
27 | GATGATTGTTCTCCCAGCTGATGAATTCTTGCTGTCGAGTAAACAAATTTTCCTAATCTTTCTGTTCAAGCGCCATCTAC | 1.45 RPM ratio (pull-down/input)
28 | GATGATTGTTCTCCCAGCTGATGAATTACGTAAGTCGAGTAAACAAATTTTCCTAATCTTTCTGTTCAAGCGCCATCTAC | 1.14 RPM ratio (pull-down/input)
29 | GATGATTGTTCTCCCAGCTGATGAATTATATAAATCGAGTAAACAAATTTTCCTAATCTTTCTGTTCAAGCGCCATCTAC | 1.16 RPM ratio (pull-down/input)
30 | GATGATTGTTCTCCCAGCTGATGAATTACTAAGGTCGAGTAAACAAATTTTCCTAATCTTTCTGTTCAAGCGCCATCTAC | 1.03 RPM ratio (pull-down/input)
31 | GATGATTGTTCTCCCAGCTGATGAATTGAAAAAATCGAGTAAACAAATTTTCCTAATCTTTCTGTTCAAGCGCCATCTAC | 1.03 RPM ratio (pull-down/input)
32 | GATGATTGTTCTCCCAGCTGATGAATTTGCTGTGTCGAGTAAACAAATTTTCCTAATCTTTCTGTTCAAGCGCCATCTAC | 1.14 RPM ratio (pull-down/input)
33 | GATGATTGTTCTCCCAGCTGATGAATTGCTTATATCGAGTAAACAAATTTTCCTAATCTTTCTGTTCAAGCGCCATCTAC | 1.34 RPM ratio (pull-down/input)
34 | GATGATTGTTCTCCCAGCTGATGAATTACACAGATCGAGTAAACAAATTTTCCTAATCTTTCTGTTCAAGCGCCATCTAC | 1.18 RPM ratio (pull-down/input)
